Assay outcomes as filed in PubChem.
JMJD2E inh = qHTS Assay for Inhibitors of Human Jumonji Domain Containing 2E (JMJD2E). JMJD2E catalytic domain, FDH-coupled NADH fluorescence (FDH is formaldehyde dehydrogenase). actives 1.6% (n = 230,000). Potency, µM (series often up to 57.1 µM), inactives show top-dose activity change, negative = inhibition, hits mostly inhibitors; active means well fitted inhibition curve with a large enough effect, not every such curve was filed as active; inconclusive means small, poorly fitted or top-dose-only effect, or another doubt; inactive means no such curve, though single readings can be large or run the other way;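 further: potency means the concentration at half of the fitted maximal effect; 0% = wells with enzyme and -100% = buffer wells without enzyme; nearly all actives have a fitted effect of over 50% in size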
GALK inh = qHTS Assay for Inhibitors of Human Galactokinase (GALK). actives 0.007% (n = 270,000). P51570. AID 1868, 2009. Purified GALK, Kinase-Glo residual ATP luminescence. Potency, µM (doses to about 57.5 µM), without a hit: at the highest dose activity change, negative = inhibition, hits mostly inhibitors; further: potency means the concentration at half of the fitted maximal effect
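Compounds were pin-transferred into ATP buffer (35 uM final), then GALK plus galactose (5 nM, 100 uM final) was added. After 1 h at room temperature, Kinase-Glo Plus was added and luminescence read after 10 min.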
Apoferritin bind = qHTS Assay for Identification of Novel General Anesthetics | Potency, µM (highest dose often 77.5 µM), for inactives: at the highest dose activity change, negative = displacement, hits mostly inhibitors | actives 0.074% (n = 350,000) | AID 485281, 2010 | Ferritin light chain (Equus caballus), P02791 | apoferritin/1-aminoanthracene competitive binding, fluorescence; further: potency means the concentration at half of the fitted maximal effect; nearly all actives have a fitted effect of over 20% in size
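Probe: 1-aminoanthracene (50% saturated, PBS). Protein: horse-spleen apoferritin, 10 uM. Incubation: 10 min, room temperature. Detection: 380 nm excitation, 535 nm emission. Analysis: normalized response, four-parameter Hill.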
CtBP-E1A blk = qHTS Assay for Inhibitors of the CtBP/E1A Interaction; actives 0.49% (n = 340,000); CtBP / adenovirus E1A interaction (AlphaScreen); AlphaScreen GST-E1A/His-CtBP binding, 1536-well; hits give low values; activity change, % (concentration not given with the values); AID 651724, 2012; in the data active means activity change below about -65%; inconclusive means mostly about -30% to -63%
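Steps: dispense buffer (Tris pH 8.0, NaCl 300 mM, TCEP 1 mM, BSA, Tween 20); add 5X protein mix (GST-E1A, His-CtBP, 125 nM each); pin 23 nL compound; 2 h at 37 °C, dark; add 5X beads (50 ug/mL); 1 h; read.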
Six1-Eya2 blk = qHTS Assay for Inhibitors of the Six1/Eya2 Interaction | Homeobox protein SIX1 (Homo sapiens) + Protein phosphatase EYA2 (Homo sapiens), … | AlphaScreen GST-Six1/His-Eya2 binding, biochemical; hits give low values | activity change, % (test concentration not listed) | actives 0.56% (n = 360,000); in the data active means activity change below about -65%; inconclusive means mostly about -30% to -63%
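Six1/Eya2 binding was read as AlphaScreen signal after compounds were pinned into GST-Six1 plus His-tagged Eya2 (5X stock 250/500 nM) in pH 8.0 Tris/NaCl/TCEP buffer, beads added, then incubated 1 h, 37 C, dark.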
Eya2 phos inh = qHTS Assay for Inhibitors of the Phosphatase Activity of Eya2 | Potency, µM (doses to about 76.9 µM), for inactives: at the top dose activity, negative = inhibition, most hits filed as inhibitors | recombinant Eya2, OMFP fluorescence dephosphorylation (OMFP is methylfluorescein phosphate) | actives 0.006% (n = 330,000); further: potency means the concentration at half of the fitted maximal effect
Target sequence (O00167 whole entry, looked up): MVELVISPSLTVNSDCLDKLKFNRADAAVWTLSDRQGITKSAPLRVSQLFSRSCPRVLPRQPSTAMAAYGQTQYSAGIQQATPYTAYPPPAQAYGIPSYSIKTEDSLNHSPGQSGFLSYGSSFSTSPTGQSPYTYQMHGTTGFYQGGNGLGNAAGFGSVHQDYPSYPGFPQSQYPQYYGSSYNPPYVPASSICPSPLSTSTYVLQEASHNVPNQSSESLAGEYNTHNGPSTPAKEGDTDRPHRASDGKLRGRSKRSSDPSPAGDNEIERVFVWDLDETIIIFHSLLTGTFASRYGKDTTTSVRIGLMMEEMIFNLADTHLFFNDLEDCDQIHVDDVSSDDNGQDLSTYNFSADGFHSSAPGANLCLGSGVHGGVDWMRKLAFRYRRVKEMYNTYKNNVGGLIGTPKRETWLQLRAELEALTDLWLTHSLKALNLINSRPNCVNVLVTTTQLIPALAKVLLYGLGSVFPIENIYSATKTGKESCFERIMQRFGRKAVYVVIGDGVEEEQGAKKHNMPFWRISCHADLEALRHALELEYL
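Eya2 protein (added as 0.2 uM solution) was preincubated with compound for 10 min at ambient temperature in 50 mM HEPES pH 7.5, 50 mM NaCl, 5 uM MgCl2, 0.05% BSA, 1 mM DTT. OMFP (added at 50 uM) then reacted 10 min; fluorescence read at 485/525 nm.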
The depositor's hits bear a star; ? = inconclusive; / = no result shown; [ ] = dose if it differs, or a comment. Many of the other results were omitted from the sample, so hits are more common in it than they were. Unless noted, the call rests on the fitted dose curve; in most records, active means well fitted curve in the direction sought with a large enough effect; inconclusive means small, poorly fitted or top-dose-only effect, or another doubt; inactive means no such curve, though single readings can be large; an effect the other way counts as inactive or inconclusive. Unless noted, on the % scale 0 is the no-effect control and ±100 the full control effect.

SMILES	JMJD2E inh	GALK inh	Apoferritin bind	CtBP-E1A blk	Six1-Eya2 blk	Eya2 phos inh
CCCC(=O)NC(c1ccc(N(C)C)cc1)c1c(O)ccc2ccccc12 (stereo not given)	?	/	-17%	-26	-12	-9%
N#Cc1c(N)sc(=S)c2c1CCCCC2	22µM*	0%	37%	-6	-20	0%
O=C(Nc1nc(-c2ccccn2)cs1)c1ccc(S(=O)(=O)N2CCCCC2)cc1	1%	-1%	-20%	/	/	5%
C=CCSc1nnc(-c2cc3c(-c4ccccc4)nn(C)c3s2)n1C	?	2%	-13%	-76*	-75*	-13%
O=C(O)C1C2CCC(O2)C1C(=O)Nc1cnn(Cc2ccccc2)c1 (stereo not given)	-6%	-2%	-9%	7	3	18%
CCc1ccccc1NC(=O)CCc1c(C)nc2cc(-c3ccccc3)nn2c1C	/	/	0%	/	/	/
COc1ccc(NC(=O)CSc2nn3c(=O)c(C)nnc3s2)cc1	/	1%	-4%	-93*	-86*	7%
COc1ccc(C2=Nn3c(nnc3-c3ccco3)SC2)cc1	-6%	0%	-12%	-80*	-66*	-9%
CN(C)C1CCN(Cc2cc(COCc3ccccc3)c3cccnc3c2O)C1 (stereo not given)	/	/	/	/	/	4%
O=C(Nc1nc(-c2ccc(Br)cc2)ns1)c1ccccc1F	/	/	13%	/	/	/
Cc1ccc(OCCCn2ccnc2)cc1C	5%	0%	18µM*	-1	0	9%
O=C(Cn1sc2ccccc2c1=O)NC12CC3CC(CC(C3)C1)C2	-23%	-1%	16µM*	10	4	19%
C#CCN1C(=O)C(O)(CC(=O)c2ccc(OC)c(OC)c2)c2cc(Br)ccc21 (stereo not given)	/	/	-5%	/	/	/
NS(=O)(=O)c1cc([C@@]2(O)NC(=O)c3ccccc32)ccc1Cl	1%[25.5 µM]	/	-7%[29.3 µM]	/	/	/
COc1c(-c2coc3cc4c(cc3c2=O)CC(O)C(C)(C)O4)ccc2c1C=CC(C)(C)O2 (stereo not given)	4%	/	?	/	/	/
N=c1c(C(=O)NCc2ccco2)cc2c(=O)n3ccccc3nc2n1CCc1ccccc1	?	8%	-1%	-67*	-78*	-12%
O=C(Nc1ccccc1SC(=O)c1ccccc1)c1ccccc1	/	/	/	-2	-5	/
CSC1=NS(=O)(=O)c2c(C)nn(C)c2S1	3.5µM*	7%	3%	9	3	-1%
COc1ccc(N2CC(C(=O)N/N=C/c3cc([N+](=O)[O-])ccc3O)CC2=O)cc1 (stereo not given)	25µM*	-2%	-12%	-77*	-90*	3%
CC(=O)c1ccc(NC(=O)CSc2nnc(-c3ccco3)c(-c3ccco3)n2)cc1	16µM*	4%	-11%	?	?	9%
NS(=O)(=O)c1ccc(N=Nc2c[nH]c(=O)c(O)c2)cc1	32µM*	12%	-12%	?	?	-14%
CCOc1ccccc1Oc1ncnc2c1oc1ccccc12	/	/	-2%	/	/	/
Oc1ccc2ccccc2c1C1Nc2cccc3cccc(c23)N1	28µM*	-2%	-17%	-5	-16	-18%
COc1ccc(CCNc2ncnc3c2[nH]c2cc(OC)c(OC)cc23)cc1OC	?	4%	-4%	-29	?	-11%
COCCCNc1nc(=S)[nH]c2cc(OC)c(OC)cc12	-7%	-1%	-10%	-95*	-90*	-6%
Cn1ncc(S(=O)(=O)Cc2ccccc2)c(Br)c1=O	/	/	/	/	/	9%
c1ccc(-c2ccncc2)nc1	/	/	/	7	0	8%
CC1(CC(=O)N/N=C/c2cc([N+](=O)[O-])c(O)cc2O)OCCO1	16µM*	-4%	-14%	/	-89*	-29%
